M1 PAM parental: nonselective activator or artifact in parental CHO-K1 calcium assay | ATP EC20, Fluo-8 calcium fluorescence; 0% at ATP EC20, 100% at ATP max | activation, % at 3 µM | actives 0.02% (n = 360,000);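 active = activation above the run cutoff, the mean activation of all test compounds plus 3 SD, cut at about 40% in these data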;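 note: peak over basal fluorescence ratio in a 140 s read after ATP addition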
M1 antag: blocks human M1 muscarinic receptor | P11229 | AID 588852 | CHO-K1 hM1, Fluo-8 calcium fluorescence, ACh EC80 antagonist | inhibition, % at 3 µM | actives 1.3% (n = 360,000);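 active = percent inhibition above its own plate's cutoff, namely the mean of that plate's compound wells plus 3 SD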;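 note: peak over basal fluorescence ratio during 140 s after agonist addition; 0% = ACh EC80 plus DMSO and 100% = DMSO alone without agonist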
M1 PAM: potentiates human M1 receptor response to acetylcholine; CHO-K1 hM1, Fluo-8 calcium fluorescence, ACh EC20; 0% = ACh EC20, 100% = maximal ACh; activation, % at 3 µM; actives 0.088% (n = 360,000); in the data active = activation above about 19%, passing the limit was not always enough
M1 ag parental: M1 agonist counterscreen hit in parental CHO-K1 cells. Fluo-8 calcium fluorescence; scaled to maximal ATP response, vehicle zero. activation, % at 3 µM. actives 0.48% (n = 360,000). AID 602248; in the data active = activation above about 15%;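 note: untransfected CHO-K1 host cells lacking M1 receptor as counterscreen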
CHO-K1 Ca antag: counter-screen for M1 antagonists: effect in parental CHO-K1 cells | ATP-induced calcium, Fluo-8 fluorescence | inhibition, % at 3 µM | actives 0.6% (n = 360,000) | AID 602250;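 active = inhibition above a per-plate cutoff, the plate's mean sample inhibition plus 3 SD, cut at about 24% in these data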;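 note: 0% = DMSO plus EC80 ATP and 100% = DMSO alone without ATP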
CHRM1 agonist: agonists of human M1 muscarinic receptor; CHO-K1 hM1, Fluo-8 calcium fluorescence, agonist mode; 0% DMSO, 100% acetylcholine EC100; P11229; activation, % at 3 µM; actives 0.33% (n = 360,000);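 active = activation above the run's mean compound activation plus 3 SD, cut at about 16% in these data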;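 note: peak over basal fluorescence ratio within a 140 s kinetic read after compound addition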
Active calls of the source: *. Shown are actives, neighbours in structure and some others; about 2.3% of the full set was active somewhere.

SMILES	M1 PAM parental	M1 antag	M1 PAM	M1 ag parental	CHO-K1 Ca antag	CHRM1 agonist
NC(=O)C1CCN(c2ccc(S(=O)(=O)N3CCC(Cc4ccccc4)CC3)cn2)CC1	8	-4	7	19*	5	-1
COc1ccc(Cc2c(C(C)(C)C)nc3c(C)cc(Br)cn23)c(C)c1	10	-3	0	0	25*	-10
N/C(Cc1ccc(Cl)cc1)=N\OC(=O)c1ccccc1	19	-10	-2	1	-7	-4
Cc1ccc(NS(=O)(=O)c2ccc(C(=O)OCC(=O)Nc3cc(C)on3)cc2)cc1	24	8	6	19*	2	28*
Cc1cn(CC(=O)NCCc2c[nH]c3ccccc23)c(=O)[nH]c1=O	-3	-11	7	0	3	-1
CC(C)[C@H](NS(=O)(=O)c1ccc2c(c1)OCCO2)C(=O)OCC(=O)Nc1cc(Cl)ccc1Cl	13	31*	-16	7	6	1
O=C(Nc1ccc(S(=O)(=O)Nc2ncccn2)cc1)c1cccc(S(=O)(=O)N2CCCC2)c1	13	-16	3	0	-16	-8
O=[N+]([O-])c1ccc(OCC(O)CN(C2CCCCC2)C2CCCCC2)cc1 (stereo not drawn)	12	-8	8	-1	-4	-14
O=C(COc1ccc2c(c1)OCO2)Nc1ccccc1F	9	-6	8	0	2	-4

Screening data (PubChem BioAssay)
